Measurements from PubChem BioAssay (EPA / NIEHS).
Activity calls are given as the source filed them. The calls were made as follows: active = hit-call score of the fitted dose curve at least 0.9, where 1 is the maximum; inactive = score below 0.9.

Experiments:
[1] = read-out: Thrombomodulin, THBD (gene 7056); assay: BSK_CASM3C_Thrombomodulin: BioMAP Diversity Plus: CASM3C Assay for Thrombomodulin Biomarker Activity (AID 2283051); conditions: primary human coronary artery smooth muscle cells; actives raise or lower the signal;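 also: thrombomodulin protein level measured by ELISA 24 h after dosing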
[2] = read-out: Tissue Factor, F3 (gene 2152); assay: BSK_CASM3C_TissueFactor: BioMAP Diversity Plus: CASM3C Assay for Tissue Factor Biomarker Activity (AID 2283052); conditions: primary human coronary artery smooth muscle cells; actives raise or lower the signal;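 also: cell surface tissue factor protein level read by ELISA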
[3] = read-out: Interferon-gamma inducible Protein 10 (IP10), CXCL10 (gene 3627); assay: BSK_hDFCGF_IP10: BioMAP Diversity Plus: hDFCGF Assay for Interferon-gamma inducible Protein 10 (IP10) Biomarker Activity (AID 2283053); conditions: primary human foreskin fibroblasts; actives raise or lower the signal
In short: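 Chemical-treated human skin fibroblasts (primary) were sampled at 24 h for IP-10 by ELISA. Both increases and decreases relative to DMSO were scored.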

[4] = read-out: Urokinase-type plasminogen activator receptor (uPAR), PLAUR (gene 5329); assay: BSK_CASM3C_uPAR: BioMAP Diversity Plus: CASM3C Assay for Urokinase-type plasminogen activator receptor (uPAR) Biomarker Activity (AID 2283054); conditions: primary human coronary artery smooth muscle cells; actives raise or lower the signal;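 also: cell-surface uPAR protein level quantified by ELISA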
[5] = read-out: Vascular cell adhesion molecule 1 (VCAM1), VCAM1 (gene 7412); assay: BSK_CASM3C_VCAM1: BioMAP Diversity Plus: CASM3C Assay for Vascular cell adhesion molecule 1 (VCAM1) Biomarker Activity (AID 2283055); conditions: primary human coronary artery smooth muscle cells; actives raise or lower the signal;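 also: VCAM-1 protein level quantified by ELISA on the cells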
[6] = read-out: Collagen III, COL3A1 (gene 1281); assay: BSK_hDFCGF_CollagenIII: BioMAP Diversity Plus: hDFCGF Assay for Collagen III Biomarker Activity (AID 2283056); conditions: primary human foreskin fibroblasts; actives raise or lower the signal
In short: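 hDFCGF primary human dermal fibroblasts; 24 h chemical exposure; collagen III by ELISA; bidirectional curve fit vs DMSO baseline (gain or loss of signal).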

[7] = read-out: Epidermal growth factor receptor (EGFR), EGFR (gene 1956); assay: BSK_hDFCGF_EGFR: BioMAP Diversity Plus: hDFCGF Assay for Epidermal growth factor receptor (EGFR) Biomarker Activity (AID 2283057); conditions: primary human foreskin fibroblasts; actives raise or lower the signal
In short: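 Cell-based multiplexed assay in primary human foreskin fibroblasts. EGFR is read by ELISA 24 h after treatment and compared with DMSO controls.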

[8] = read-out: Interleukin-8 (IL8), CXCL8 (gene 3576); assay: BSK_hDFCGF_IL8: BioMAP Diversity Plus: hDFCGF Assay for Interleukin-8 (IL8) Biomarker Activity (AID 2283058); conditions: primary human foreskin fibroblasts; actives raise or lower the signal
In short: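 ELISA read-out of IL-8 from primary human foreskin fibroblast cultures taken 24 h after dosing; values are bidirectional fits relative to DMSO vehicle.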

[9] = BSK_hDFCGF_Proliferation: Cell Proliferation Assessment in the BioMAP Diversity Plus: hDFCGF Assay (AID 2283059); conditions: primary human foreskin fibroblasts;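 also: curves fitted for both rise and fall of signal versus DMSO baseline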
In short: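 Primary human foreskin fibroblasts, sub-confluent; […]; 10% TCA fix, 0.1% SRB stain, A560 total protein. Gain/loss fitted bidirectionally vs DMSO control.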

[10] = read-out: Macrophage colony-stimulating factor (MCSF), CSF1 (gene 1435); assay: BSK_hDFCGF_MCSF: BioMAP Diversity Plus: hDFCGF Assay for Macrophage colony-stimulating factor (MCSF) Biomarker Activity (AID 2283060); conditions: primary human foreskin fibroblasts; actives raise or lower the signal
In short: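 ELISA read-out of M-CSF in human dermal foreskin fibroblast cultures, 24 h after chemical dosing; gain or loss of signal fitted bidirectionally relative to DMSO baseline.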

[11] = BSK_hDFCGF_SRB: Viability Assessment in the BioMAP Diversity Plus: hDFCGF Assay (AID 2283061); conditions: primary human foreskin fibroblasts;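 also: cells exposed to compound for 24 h before the read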
In short: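 Primary human foreskin fibroblasts; 24 h post-dose; fixed 10% TCA, stained 0.1% SRB, A560 read; total protein as overt cytotoxicity measure; curves fit bidirectionally vs DMSO control.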

[12] = read-out: TIMP metallopeptidase inhibitor 1 (TIMP1), TIMP1 (gene 7076); assay: BSK_hDFCGF_TIMP1: BioMAP Diversity Plus: hDFCGF Assay for TIMP metallopeptidase inhibitor 1 (TIMP1) Biomarker Activity (AID 2283062); conditions: primary human foreskin fibroblasts; actives raise or lower the signal
In short: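 ELISA readout of TIMP-1 from human dermal foreskin fibroblast cultures 24 h post-dosing. Curves were fitted in both directions against DMSO baseline, with SRB total-protein staining in parallel cultures as a cytotoxicity check.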

[13] = read-out: Monokine induced gamma interferon (MIG), CXCL9 (gene 4283); assay: BSK_hDFCGF_MIG: BioMAP Diversity Plus: hDFCGF Assay for Monokine induced gamma interferon (MIG) Biomarker Activity (AID 2283063); conditions: primary human foreskin fibroblasts; actives raise or lower the signal
In short: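 Fibroblasts (human foreskin, primary) dosed, 24 h, MIG by ELISA; fit bidirectional vs DMSO.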

[14] = read-out: Vascular cell adhesion molecule 1 (VCAM1), VCAM1 (gene 7412); assay: BSK_hDFCGF_VCAM1: BioMAP Diversity Plus: hDFCGF Assay for Vascular cell adhesion molecule 1 (VCAM1) Biomarker Activity (AID 2283065); conditions: primary human foreskin fibroblasts; actives raise or lower the signal;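 as to AC50: VCAM-1 protein level quantified by ELISA after 24 h chemical exposure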
In short: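 ELISA read-out of VCAM-1 on human skin fibroblasts, 24 h post-dose; gain or loss of signal fitted bidirectionally against DMSO baseline.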

[15] = read-out: Plasminogen activator inhibitor-1 (PAI1), SERPINE1 (gene 5054); assay: BSK_hDFCGF_PAI1: BioMAP Diversity Plus: hDFCGF Assay for Plasminogen activator inhibitor-1 (PAI1) Biomarker Activity (AID 2283066); conditions: primary human foreskin fibroblasts; actives raise or lower the signal
In short: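 Human skin fibroblast cultures receive chemical for 24 h before PAI-1 is measured by ELISA; signal changes are fitted bidirectionally against DMSO-treated wells.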

[16] = read-out: Intercellular Adhesion Molecule 1 (ICAM1), ICAM1 (gene 3383); assay: BSK_KF3CT_ICAM1: BioMAP Diversity Plus: KF3CT Assay for Intercellular Adhesion Molecule 1 (ICAM1) Biomarker Activity (AID 2283067); conditions: primary human keratinocytes with fibroblasts; actives raise or lower the signal
In short: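 ELISA readout of ICAM-1; KF3CT human skin co-culture (keratinocytes + foreskin fibroblasts), 24 h post-dose; gain/loss fit vs DMSO baseline.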

[17] = read-out: Interferon-gamma inducible Protein 10 (IP10), CXCL10 (gene 3627); assay: BSK_KF3CT_IP10: BioMAP Diversity Plus: KF3CT Assay for Interferon-gamma inducible Protein 10 (IP10) Biomarker Activity (AID 2283068); conditions: primary human keratinocytes with fibroblasts; actives raise or lower the signal
In short: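 In a primary skin co-culture of keratinocytes and fibroblasts, IP-10 is quantified by ELISA at 24 h after dosing. SRB staining of parallel wells monitors overt toxicity. Curves are fitted both directions against DMSO.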

[18] = BSK_KF3CT_SRB: Viability Assessment in the BioMAP Diversity Plus: KF3CT Assay (AID 2283069); conditions: primary human keratinocytes with fibroblasts;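 also: read 24 h after compound addition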
In short: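 Overt cytotoxicity is assessed as total protein by sulforhodamine B staining in parallel human skin co-cultures at 24 h after dosing. DMSO serves as negative control and baseline.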

[19] = read-out: Interleukin-1 alpha (IL1a), IL1A (gene 3552); assay: BSK_KF3CT_IL1a: BioMAP Diversity Plus: KF3CT Assay for Interleukin-1 alpha (IL1a) Biomarker Activity (AID 2283070); conditions: primary human keratinocytes with fibroblasts; actives raise or lower the signal
In short: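 Readout is IL-1a level by ELISA, compared bidirectionally with DMSO as baseline. Cells: human keratinocytes co-cultured with foreskin fibroblasts, harvested 24 h post-dose.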

[20] = read-out: Matrix Metallopeptidase 1 (MMP1), MMP1 (gene 4312); assay: BSK_hDFCGF_MMP1: BioMAP Diversity Plus: hDFCGF Assay for Matrix Metallopeptidase 1 (MMP1) Biomarker Activity (AID 2283064); conditions: primary human foreskin fibroblasts; actives raise or lower the signal
In short: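 Human foreskin fibroblasts exposed to chemical for 24 h; MMP1 detected by ELISA, with DMSO as baseline for bidirectional fitting.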

Measured: AC50

FC(F)C(F)(F)OCC(Cn1cncn1)c1ccc(Cl)cc1Cl (stereo not given)
active: [3] 27.8 µM | [9] 5.24 µM | [10] 23.4 µM | [15] 19.4 µM
not listed: [20]
inactive: all other assays above

CN1COCN(Cc2cnc(Cl)s2)C1=N[N+](=O)[O-]
not listed: [20]
inactive: all other assays above

CCc1cnc(C2=NC(C)(C(C)C)C(=O)N2)c(C(=O)O)c1 (stereo not given)
not listed: [20]
inactive: all other assays above

CC[C@H](C)[C@H]1O[C@]2(C=C[C@@H]1C)C[C@@H]1C[C@@H](C/C=C(\C)[C@@H](O[C@H]3C[C@H](OC)[C@@H](O[C@H]4C[C@H](OC)[C@@H](NC)[C@H](C)O4)[C@H](C)O3)[C@@H](C)/C=C/C=C3\CO[C@@H]4[C@H](O)C(C)=C[C@@H](C(=O)O1)[C@]34O)O2
inactive: [1] | [2]
active: [3] 4.28 µM | [4] 12.3 µM | [5] 12 µM | [6] 5.53 µM | [7] 11.7 µM | [8] 6.99 µM | [9] 1.43 µM | [10] 2.85 µM | [11] 3.85 µM | [12] 4.4 µM | [13] 5.27 µM | [14] 4.8 µM | [15] 2.08 µM | [16] 9.03 µM | [17] 8.17 µM | [18] 6.31 µM | [19] 5.84 µM

CCCOCC(=Nc1ccc(Cl)cc1C(F)(F)F)n1ccnc1
active: [1] 20.9 µM | [3] 31.1 µM | [5] 20 µM | [6] 29.4 µM | [7] 33.8 µM | [8] 38.3 µM | [9] 21.2 µM | [10] 24.3 µM | [11] 30.4 µM | [12] 32 µM | [20] 33.2 µM | [14] 27.9 µM | [15] 26.3 µM | [16] 29.7 µM | [17] 29.1 µM | [18] 32.7 µM | [19] 36.4 µM
inactive: [2] | [4]

CNC(=O)ON=C(SC)C(=O)N(C)C
not listed: [20]
inactive: all other assays above

COP(=O)(NC(C)=O)SC (stereo not given)
not listed: [20]
inactive: all other assays above

CCOP(=O)(NC(C)C)Oc1ccc(SC)c(C)c1 (stereo not given)
not listed: [20]
inactive: all other assays above

COP(=O)(OC)C(O)C(Cl)(Cl)Cl (stereo not given)
not listed: [8] | [20]
inactive: all other assays above

CCOP(=O)(OCC)Oc1cc(C)nc(C(C)C)n1
active: [6] 31.7 µM | [9] 25.9 µM | [10] 34.3 µM | [12] 14.9 µM | [15] 7.42 µM
not listed: [20]
inactive: all other assays above

CN(C)NC(=O)CCC(=O)O
not listed: [20]
inactive: all other assays above

CCOP(=S)(OCC)Oc1ccc2c(C)c(Cl)c(=O)oc2c1
active: [3] 27.9 µM | [6] 20 µM | [10] 13.6 µM | [20] 5.06 µM | [14] 31.3 µM | [19] 14.4 µM
not listed: [9]
inactive: all other assays above

CNC(=O)ON=C(C)SC
not listed: [20]
inactive: all other assays above

CCCCOC(=O)c1ccccc1C(=O)O
not listed: [20]
inactive: all other assays above

CON=C(C(=O)OC)c1ccccc1CON=C(C)c1cccc(C(F)(F)F)c1
active: [5] 8.45 µM | [6] 1.47 µM | [7] 2.78 µM | [9] 2.77 µM | [11] 4.21 µM | [12] 5.26 µM | [15] 4 µM | [17] 18 µM
not listed: [20]
inactive: all other assays above

CCC(=NOC/C=C/Cl)C1=C(O)CC(C2CCOCC2)CC1=O (stereo not given)
not listed: [20]
inactive: all other assays above

CCc1cccc(C)c1N(C(=O)CCl)C(C)COC (stereo not given)
active: [3] 20 µM | [9] 16.1 µM | [17] 33.2 µM
not listed: [15] | [20]
inactive: all other assays above

CC1(C(=O)Nc2ccc(O)c(Cl)c2Cl)CCCCC1
not listed: [4] | [20]
inactive: all other assays above

CCCCOC(=O)[C@@H](C)Oc1ccc(Oc2ccc(C#N)cc2F)cc1
not listed: [20]
inactive: all other assays above

CCCCN(CC)c1c([N+](=O)[O-])cc(C(F)(F)F)cc1[N+](=O)[O-]
active: [3] 25.5 µM | [9] 27.9 µM | [10] 29.8 µM | [11] 30.1 µM | [15] 31.1 µM | [17] 27.9 µM
not listed: [20]
inactive: all other assays above

CCCOc1nn(C(=O)NS(=O)(=O)c2ccccc2C(=O)OC)c(=O)n1C
not listed: [20]
inactive: all other assays above

CC(C)N(C(=O)SCC(Cl)=C(Cl)Cl)C(C)C
inactive: [2] | [4] | [5]
active: [1] 20 µM | [3] 34 µM | [6] 30.5 µM | [7] 28.4 µM | [8] 33.6 µM | [9] 36.6 µM | [10] 32 µM | [11] 33.8 µM | [12] 34.4 µM | [13] 33.8 µM | [14] 34.8 µM | [15] 34.4 µM | [16] 29.8 µM | [17] 36.3 µM | [18] 32.5 µM | [19] 30.5 µM
